PLK1 PBD inh: qHTS for Inhibitors of PLK1-PDB (polo-like kinase 1 - polo-box domain): Primary Screen. Serine/threonine-protein kinase PLK1 (Homo sapiens), P53350. Plk1 PBD binding of FITC phosphopeptide, fluorescence polarization. Potency, µM, without a hit: max response, negative = inhibition, hits mostly inhibitors. hit rate 2.8% among 360,000. AID 720504, 2013; also: series mostly up to about 57 µM; % is scaled to controls: 0 for no effect and ±100 for the full control effect; nearly all actives have a fitted effect of over 65% in size
Target sequence (P53350 whole entry, looked up, the tested form may be a part): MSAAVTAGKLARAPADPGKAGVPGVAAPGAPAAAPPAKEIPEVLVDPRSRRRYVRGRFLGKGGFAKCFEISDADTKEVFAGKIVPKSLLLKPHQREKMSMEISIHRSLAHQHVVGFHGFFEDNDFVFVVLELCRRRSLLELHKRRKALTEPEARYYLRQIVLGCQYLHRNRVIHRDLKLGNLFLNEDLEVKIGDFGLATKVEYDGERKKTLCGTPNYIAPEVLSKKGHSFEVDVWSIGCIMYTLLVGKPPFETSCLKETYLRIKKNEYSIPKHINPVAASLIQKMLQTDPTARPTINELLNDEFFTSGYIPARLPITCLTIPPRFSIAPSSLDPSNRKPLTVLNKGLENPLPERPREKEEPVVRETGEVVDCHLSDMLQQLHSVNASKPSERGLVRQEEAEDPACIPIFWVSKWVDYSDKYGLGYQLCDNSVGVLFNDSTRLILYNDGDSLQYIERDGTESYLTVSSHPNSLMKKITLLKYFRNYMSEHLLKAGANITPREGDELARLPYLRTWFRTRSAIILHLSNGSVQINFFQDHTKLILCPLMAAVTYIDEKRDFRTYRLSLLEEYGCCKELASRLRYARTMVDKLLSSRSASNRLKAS
HP1b chromo inh: HTS for Inhibitors of HP1-beta Chromodomain Interactions with Methylated Histone Tails | Chromobox protein homolog 1 (Homo sapiens), P83916 | AlphaScreen HP1-beta / biotin-H3K9me3 peptide binding | Potency, µM (highest dose often 114 µM), for inactives: top-dose activity change, negative = inhibition, actives largely listed as inhibitors | hit rate 0.56% among 390,000 | AID 540317, 2011; also: nearly all actives have a fitted effect of over 70% in size
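AlphaScreen: HP1-beta (50 nM) preformed 30 min with biotin-H3(1-18)K9me3 peptide (50 nM) in PBS pH 7.4, 0.01% Tween-20. Compound added for 30 min at RT, then streptavidin donor/nickel chelate acceptor beads (10 ug/mL) for 30 min.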
BAZ2B block: qHTS Assay for Inhibitors of BAZ2B | Bromodomain adjacent to zinc finger domain protein 2B (Homo sapiens), Q9UIF8 | AlphaScreen BAZ2B-H3K14Ac peptide displacement | Potency, µM (titrated, usually from 114 µM), without a hit: top-dose activity change, negative = inhibition, usual class: inhibitors | hit rate 4.4% among 360,000; also: % is scaled to controls: 0 for no effect and ±100 for the full control effect; nearly all actives have a fitted effect of over 60% in size
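AlphaScreen displacement of biotin-H3(5-23)K14Ac peptide (50 nM final) from BAZ2B (50 nM final) in PBS pH 7.4, 0.01% Tween-20; complex preformed 30 min RT, then compounds (top 110 uM) 30 min RT, beads 20 min dark.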
G9a inh: qHTS Assay for Inhibitors of Histone Lysine Methyltransferase G9a. hit rate 8.8% among 350,000. G9a H3K9 monomethylation, AlphaScreen, 2 h. AID 504332, 2011. Potency, µM (titrated, usually from 102 µM), for inactives: at the top dose activity, negative = inhibition, actives largely listed as inhibitors; also: % is scaled to controls: 0 for no effect and ±100 for the full control effect; nearly all actives have a fitted effect of over 75% in size
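Step 1: enzyme (final 20 nM) with compound, 15 min RT. Step 2: substrate peptide 500 nM and SAM 20 uM, 2 h RT. Step 3: anti-H3K9me1 antibody and AlphaScreen beads, 10 min, then plate read.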
Sfp PPTase inh: qHTS Assay for Inhibitors of Bacillus subtilis Sfp phosphopantetheinyl transferase (PPTase) | Biochemical Sfp PPTase activity, qHTS | Potency, µM, without a hit: largest response in the series, negative = inhibition, most hits filed as inhibitors | hit rate 3.5% among 310,000;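 also: the enzyme is Sfp with the accession as filed and its product quenches rhodamine fluorescence; 0% = enzyme reaction without inhibitor and -100% = no enzyme wells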
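Compounds were incubated with enzyme (final 15 nM) for 15 min at room temperature before substrate addition started the reaction. Fluorescence at 525 nm excitation, 598 nm emission was recorded immediately and after 30 minutes.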
JMJD2A Tudor inh: qHTS Assay for Inhibitors of JMJD2A-Tudor Domain | Lysine-specific demethylase 4A (Homo sapiens), O75164 | AlphaScreen JMJD2A-Tudor / H3K4me3 peptide binding | Potency, µM (series often up to 114 µM), without a hit: top-dose activity change, negative = inhibition, usual class: inhibitors | hit rate 4.4% among 390,000; also: % is scaled to controls: 0 for no effect and ±100 for the full control effect; nearly all actives have a fitted effect of over 50% in size
The depositor's hits bear a star; ? = inconclusive; . = no result given; [ ] = dose if it differs, or a comment. In the library only some 12% were active in any assay of this set; here they are far more common. Calls follow the shape of the dose curve; as a rule, active = well fitted curve in the direction sought with a large enough effect; inconclusive = small, poorly fitted or top-dose-only effect, or another doubt; inactive = no such curve, though single readings can be large; an effect the other way counts as inactive or inconclusive. Potency is read from the fitted curve at half-maximal effect.

SMILES	PLK1 PBD inh	HP1b chromo inh	BAZ2B block	G9a inh	Sfp PPTase inh	JMJD2A Tudor inh
CCOC(=O)Cn1c(=O)n(Cc2ccco2)c(=O)c2ccc(C(=O)NCCc3ccccc3)cc21	0%	5%	-4%	-17%[0.0925 µM]	56µM*	-23%
COC(=O)C1=C(C)NC2=C(C(=O)CC(C)(C)C2)C1c1cnn(C)c1C (stereo not given)	0%	31%	-5%	24%[59 µM]	31%	-6%
Cc1ccc(C)c2[nH]c(=O)c(CN(Cc3ccc4c(c3)OCO4)Cc3nnnn3Cc3ccco3)cc12	-6%	25%	-38%	-48%[59 µM]	50µM*	-31%
COc1ccc(C(=O)CCNc2ccc(F)cc2)cc1	-6%	0%	-3%	20%	6%	-14%
CCC1CCCCN1C(=O)CCCOc1ccccc1 (stereo not given)	3.4µM*	7%	0%	11%	4%	14µM*
C/C(N)=C(/C#N)C(=O)CSc1nnc(Nc2c(C)cccc2C)s1	-20%	?	-3%	32µM*	5%	56µM*
COc1ccc(/C=C(/C#N)C(=O)Nc2ccc(C)cc2C)cc1C(=O)O	-10%	35%	-7%	-13%[12.7 µM]	5%	-15%
CCN(CC)CCOc1nc(C)nc2c1oc1ccccc12	27µM*	27%	?	50µM*	4%	?
COc1ccc(N2CCN(c3cnc4ccccc4n3)CC2)cc1	-10%	30%	-18%	?	14%	-15%
CCCCNc1c(-c2cccc(-c3cc(C(C)=O)cs3)c2)nc2ccc(C)cn12	-7%	-26%	35µM*	-16%[2.33 µM]	.	25µM*
CCc1cccc2nc3c(c([Si](C)(C)C)c12)Cn1c-3cccc1=O	.	.	.	.	-20%	.
CN(C)c1ccc(CN(C(=O)/C=C/c2ccco2)C2CCS(=O)(=O)C2)cc1 (stereo not given)	-11%	-12%	?	.	-2%	?
CCN(CC)C(=O)c1cccnc1	.	.	.	3%[12.7 µM]	27%	.
CCOC(=O)CSc1cccc2cccnc12	13µM*	18%	-7%	0%[59 µM]	-24%	-9%
CNC(=O)CSc1n[nH]c(-c2cc(Cl)ccc2OC)n1	-10%	22%	-8%	-27%	20%	4%
CC(Oc1ccc(C#N)cc1)C(=O)c1ccc(F)c(F)c1 (stereo not given)	-3%	58%	6%	13%	13%	-3%
CSc1cccc(NC(=O)Cn2c(=O)n(Cc3ccccc3)c(=O)c3sc4ccccc4c32)c1	.	35%	2%	13%[59 µM]	.	4%
CCOc1ccc(NC(=O)C(=O)NCCN2CCN(S(=O)(=O)c3ccccc3)CC2)cc1	24µM*	-2%	-2%	-1%	19%	?
COc1ccc(CCNc2nc3cc(OC)c(OC)cc3c3nc(-c4ccccc4)nn23)cc1OC	.	-3%	?	-28%[59 µM]	.	-3%
O=C(CSc1nnc(COc2ccc(Cl)cc2)o1)N1CCN(c2ccccc2)CC1	30µM*	2%	0%	?	14%	?
COCCn1c(=O)c(-c2ccc(F)cc2)nc2cnc(OC)nc21	.	.	.	5%[0.501 µM]	8%	.
Cc1ccc(OCC(=O)Nc2ccc(S(=O)(=O)N3CCN(C)CC3)cc2)cc1	-6%	53%	-37%	11µM*	7%	-13%
CC(=O)C1=C(O)C(=O)N(Cc2ccco2)C1c1ccc(F)cc1 (stereo not given)	-2%	25%	-15%	?	45µM*	-19%
Cc1cccc(N2CCN(Cc3nnc(-c4cccc(Br)c4)o3)CC2)c1C	.	28%	11%	10%[59 µM]	.	0%

Screens from PubChem.
